Source: PubChem BioAssay (NCI)
This is part of a sample that, as a whole, favours compounds with a hit. Of some 83,000 tested, about 20% had one in any assay.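 The test compound was applied at a single concentration to cells in 96-well plates for 48 hours, and percent growth was recorded.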 The source made the active and inactive calls.

System: SR leukemia
Assay: NCI-60 one-dose screen, 48 h (100 = growth as untreated, 0 = no growth, -100 = all killed)
Conditions: 10 µM unless noted
Description: Growth inhibition of the SR human tumor cell line is measured as a screen for anti-cancer activity. Cells are grown in 96 well plates and exposed to the test compound for 48 hours. Compounds are tested at a single concentration, which is 10^-5 M for most compounds. The reported endpoint is percent growth (GI% or GIPRCNT), where numbers from 0 - 100% represent growth inhibition, and numbers from -100% - 0 represent cell death. For example, a value of 40 represents 60% growth inhibition. A value of 0 means no net growth occurred over the course of the experiment. A value of -40 indicates 40% of cells at the beginning of the experiment died by the end of the experiment. A value of -100 means all cells are dead at the end of the experiment.
NCI-60 Human Tumor Cell Lines Screen was performed using the standard one-dose NCI protocol, which is described in more detail at https://dtp.cancer.gov/discovery_development/nci-60/default.htm.
Compounds with GIPRCNT values below 10 were considered active. Activity score was based on GIPRCNT using the following formula: […]
Score is 0 for GIPRCNT values of 100 or above, 50 for GIPRCNT values of 0, and 100 for GIPRCNT values of -100.

Row | SMILES | growth
1 | COc1ccc(C(=O)c2sc3nc4c(cc3c2N)CCCC4)cc1OC | -7.02% (active)
2 | O=C(Nc1cccc2c1C(=O)c1cccc(Nc3cccc4c3C(=O)c3cccc(NC(=O)c5ccccc5)c3C4=O)c1C2=O)c1ccccc1 | 101% (inactive)
3 | CC1=C(NCCN2CCCC2)C(=O)c2c(OCc3ccc(F)c(Cl)c3)cccc2C1=O | -14.3% (active)
4 | CC(=O)C1=C(O)C=C2Oc3c(C(=O)/C=C/c4ccccc4)c(O)c(C)c(O)c3[C@]2(C)C1=O | 30.3% (inactive)
5 | O=C(O)C(O)C(O)C(=O)O.[NH-]C1CCCCC1[NH-].[Pt+2] (stereo not given) | 117% (inactive)
6 | CC/C=C\C[C@H](F)C/C=C1/C(=O)C=C[C@@H]1C/C=C\CCCC(=O)O | -13.2% (active)
7 | Nc1nc2ccc(-c3nc4ccc5[nH]ncc5c4c4c3CCC4)cc2s1 | 20.7% (inactive)
8 | CCCCCCNC(=O)Oc1ccc(/C(=C(\C)c2ccccc2)c2ccc(OCCN(CC)CC)cc2)cc1 | 1.65% (active)
9 | CC(=O)O[C@H]1CC[C@]2(C)[C@H]3CC[C@@H]4[C@H]5[C@H](C(C)C)CC[C@]5(C(=O)OCC(CO)(CO)N=C(N)N)CC[C@@]4(C)[C@]3(C)CC[C@H]2C1(C)C | -13.6% (active)
10 | COc1c(Cl)cc(Cl)cc1Cl | 101% (inactive)
11 | O=c1c2cccc3c(Nc4ccccn4)ccc(c32)c2nc3ccccc3n12 | 10.2% (inactive)
12 | O=[N+]([O-])c1cccc(-c2nc3sccn3c2-c2ccnc(NCCNS(=O)(=O)c3ccc(C(F)(F)F)cc3)n2)c1 | 39.2% (inactive)
13 | COc1ccc2nc3cc(Cl)ccc3c(NCCNCC(O)CO)c2c1 (stereo not given) | 6.64% (active)
14 | Cc1cc(-c2nc3ccccc3s2)ccc1NC(=O)COc1ccc(Cl)cc1 | 87.5% (inactive)
15 | COc1ccc(-c2csc(NC(=O)CN3CCN(c4cc5c(cc4F)c(=O)c(C(=O)O)cn5C4CC4)CC3)n2)cc1 | 16.7% (inactive)
16 | COc1cc(OC)c(/C=C/S(=O)(=O)Cc2cnc(OC)c(N)c2)c(OC)c1 | -6.9% (active)
17 | CNCc1cccc2c1OCCOCCOCCN(C)S(=O)(=O)c1ccc(cc1)-c1cnc(N)c(n1)C(=O)N2 | -35% (active)
18 | Cn1c(=O)c2c(ncn2CC[N+](C)(C)C)n(C)c1=O | 94.7% (inactive)
19 | CCN(CC)CCCC(C)N/C(=C1\C(=O)NC(=O)\C1=C(/NC(C)CCCN(CC)CC)c1cccc(OC)c1)c1cccc(OC)c1 (stereo not given) | -25.1% (active)
20 | COc1ccc2nc3cc(Cl)ccc3c(N3CCN(c4nccc(NCc5ccccc5)n4)CC3)c2c1 | 20.9% (inactive)

Row | SMILES | growth
21 | C[C@]12C[C@@H](c3ccoc3)OC(=O)[C@@H]1CC[C@]1(C)[C@@H]2CC[C@@H](O)[C@]1(C)O | 74.5% (inactive)
22 | CCCCOc1ccc(NC(=O)n2nc(NC(C)=O)c3cc(NC(C)=O)ccc32)cc1 | 88.4% (inactive)
23 | CCCCCCCCCCCCCCCCCCNC(=O)[C@H]1CSC(c2ccc(OC)c(F)c2)N1 (stereo not given in full) | -30.9% (active)
24 | COc1ccc(CN2C(=O)/C(=C\c3cc(OC)c(OC)c(OC)c3)c3cc(OC)ccc32)cc1 | -31.1% (active)
25 | COc1ccc(-c2cc(-c3ccc(N(C)C)cc3)nc(NC(=O)c3ccncc3)n2)cc1 | 121% (inactive)
26 | CN1CCN(Cc2ccc(NC(=O)c3cncc(C#Cc4c(N)ncc5ccc(C#N)cc45)c3)cc2C(F)(F)F)CC1 | -13% (active)
27 | COc1ccc(-c2nc(Nc3cc(C)[nH]n3)c3ccccc3n2)cc1 | 23.7% (inactive)
28 | COc1nc2c(cc1S(=O)(=O)c1ccccc1)CCc1c-2cnn1-c1ccc(Cl)cc1 | 80.7% (inactive)
29 | CC1CN(Cc2ccco2)C(=S)N(c2ccccc2)C1=O (stereo not given) | 91.2% (inactive)
30 | COc1ccc(S(=O)(=O)NCCCNc2cc(-c3c(-c4cccc(OC)c4)nc4sccn34)ccn2)cc1 | 43.5% (inactive)
31 | COc1c2ccccc2c(OC)c2[nH]c(=O)ccc12 | 22.2% (inactive)
32 | COc1ccc(-c2c(C)noc2-c2ccc(O)cc2O)cc1 | 31.1% (inactive)
33 | CC(C)C1=C[C@@]23CC[C@@H]4[C@](C)(CCC[C@@]4(C)C(=O)OCC#CCN4CCCC4)[C@H]2C[C@@H]1[C@H]1C(=O)OC(=O)[C@H]13 | 92% (inactive)
34 | CCC(c1ccccc1)C(CC)c1ccc(O)c(O)c1 (stereo not given) | 55.3% (inactive)
35 | Cc1ccc2c(c1)n([O-])c1cc(Cl)ccc1[n+]2=O | 5.98% (active)
36 | Cc1ccc(S(=O)(=O)n2cc(-c3csc(-c4cn(C)c5ncccc45)n3)c3ccccc32)cc1 | 2.53% (active)
37 | CC/C=C\C[C@H](O)C/C=C1/C(=O)C=C[C@@H]1C/C=C\CCCC(=O)NC(C)C | -24.9% (active)
38 | COc1ccc(/C=C/C(=O)c2ccc(NC(=O)c3cc4cc5ccccc5nc4s3)cc2)cc1OC | 98.6% (inactive)
39 | C/C(Cc1ccc(Cl)cc1)=C(\c1ccc(OCCN2CCCCCC2)cc1)c1ccc(OC(=O)C2CCCCC2)cc1 | -0.529% (active)
40 | COc1ccc(S(=O)(=O)NCCCNc2nccc(-c3c(-c4cccc(N)c4)nc4sccn34)n2)cc1 | 86.4% (inactive)
